According to PubChem BioAssay (NCI):
About 83,000 compounds went through this panel and 20% of them were active in at least one assay; those are over-represented in the sample as a whole.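 Single-concentration screen, 48 h exposure, 96-well plates. Endpoint: percent growth. Below 10 = active.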 A number with no mark means an inactive call. Activity calls are given as the source filed them.

Tests used:
Assay in all cases: NCI-60 one-dose screen, 48 h (100 = growth as untreated, 0 = no growth, -100 = all killed)
Conditions in all cases: 10 µM unless noted
SK-MEL-2 melanoma = system: SK-MEL-2 melanoma
EKVX NSCLC = system: EKVX NSCLC
SN12C renal = system: SN12C renal
TK-10 renal = system: TK-10 renal
ACHN renal = system: ACHN renal
CAKI-1 renal = system: CAKI-1 renal
A498 renal = system: A498 renal
CCRF-CEM leukemia = system: CCRF-CEM leukemia
MOLT-4 leukemia = system: MOLT-4 leukemia
SR leukemia = system: SR leukemia
RPMI-8226 leukemia = system: RPMI-8226 leukemia
OVCAR-8 ovarian = system: OVCAR-8 ovarian
OVCAR-5 ovarian = system: OVCAR-5 ovarian
OVCAR-4 ovarian = system: OVCAR-4 ovarian
SK-OV-3 ovarian = system: SK-OV-3 ovarian
IGROV1 ovarian = system: IGROV1 ovarian
OVCAR-3 ovarian = system: OVCAR-3 ovarian
HS 578T breast = system: HS 578T breast
NCI/ADR-RES ovarian = system: NCI/ADR-RES ovarian
UO-31 renal = system: UO-31 renal

Structure (SMILES) | growth (SK-MEL-2 melanoma) | growth (EKVX NSCLC) | growth (SN12C renal) | growth (TK-10 renal) | growth (ACHN renal) | growth (CAKI-1 renal) | growth (A498 renal) | growth (CCRF-CEM leukemia) | growth (MOLT-4 leukemia) | growth (SR leukemia) | growth (RPMI-8226 leukemia) | growth (OVCAR-8 ovarian) | growth (OVCAR-5 ovarian) | growth (OVCAR-4 ovarian) | growth (SK-OV-3 ovarian) | growth (IGROV1 ovarian) | growth (OVCAR-3 ovarian) | growth (HS 578T breast) | growth (NCI/ADR-RES ovarian) | growth (UO-31 renal)
Cc1cc(=O)[nH]c2c(C#N)cnn12 | 102% | 97% | 97.4% | 101% | 98.8% | 93.6% | 93.1% | 101% | 105% | 112% | 101% | 98.7% | 97.7% | 111% | 106% | 97.2% | 101% | 92.6% | 102% | 
O=Cc1ccc([N+](=O)[O-])s1 | 107% | 114% | 84.1% | 112% | 90.8% | 100% | 94.5% | 88.2% |  | 63.2% | 94.6% | 87.1% | 93.7% | 98.3% | 109% | 79.8% | 105% | 113% | 95.2% | 
Cc1c(-c2nc3ccc(F)cc3c(=O)[nH]2)c2ccccc2n1C | 45.6% | 57.5% | 38.8% | 83.5% | 36% |  | -12.8% (active) | 15.6% | 23% |  | 40.9% | 46.9% | 79.4% | 59.4% | 43.2% | 38.9% | 10.3% | 3.2% (active) | 21.9% | 53.7%
O=S(=O)(NCCNc1cc(-c2c(-c3cccc(O)c3)nc3sccn23)ccn1)c1ccc(C(F)(F)F)cc1 | 43.9% | 35.7% | 35.6% | 67.9% | 33.2% |  | 40.2% | 25.4% | 9.21% (active) | 19.6% | 30.3% | 28.4% | 93.5% |  | 45.4% | 36.4% | 37.1% | 42.8% | 58% | 
COc1cccc(/C=C/C(=O)c2cc3c(N)c(C(=O)Nc4ccccc4)sc3nc2C)c1 | 25.6% | 75.8% | 8.27% (active) | 40.1% | 33.5% | 15.4% | 58.8% | 7.86% (active) | 20.8% | 10.8% | -18.7% (active) | 3.31% (active) | 46.1% | 61.5% | 94.6% | 2.44% (active) | -26.5% (active) | 24.6% | -10.5% (active) | 
COc1cc(C(=O)n2nc(N3CCN(C)CC3)c3cc(N)ccc32)cc(OC)c1OC | 70.9% | 34.1% | 39.6% | 59.1% | 36.8% | 57.3% | -3.79% (active) | 20.2% | 17.3% | 13.3% | 33.3% | 30.3% | 50.4% | 49.7% | 28.1% | 32.5% | 4.26% (active) | 44.5% | 67.9% | 
CCOc1ccc(NC(=O)CSc2oc(-c3ccccc3)nc2S(=O)(=O)c2ccc(F)cc2)cc1 | 81.4% | 82.7% | 89.4% | 83% | 73.7% | 82.8% | 63.7% | 79.8% | 63.9% | 69.8% | 73% | 49.5% | 103% | 66.1% | 77.5% | 94.8% | 64.9% | 74.2% | 67.3% | 
CCOC(=O)c1c(NC(=O)c2ccc(C(C)C)cc2)sc2c(CN(C)C)c(O)ccc12 | 88.3% | 97.1% | 82% | 107% | 37.8% | 75.7% | 41.5% | 8.75% (active) |  | -21.5% (active) | -20% (active) | 89.1% | 64.1% | 87.2% | 99.2% | 72.5% | 96.1% | 86.2% | 72.6% | 
O=C(Nn1c2c(sc1=NCc1ccccc1)C(=O)c1ccccc1C2=O)c1cc2ccc1CCc1ccc(cc1)CC2 | 77.3% | 88.4% | 61.8% | 124% | 42% | 43.4% | 86.7% | 40.8% | 21% |  | 59% | 46.3% | 118% | 47.7% | 72.9% | 53% |  | 72.2% | 64.3% | 
CC(O)c1cnc(/C=C2\SC(=S)N(Cc3ccccc3)C2=O)s1 (configuration not stated) | 69.1% | 98.1% | 95.5% | -18.5% (active) | 88.2% | 87.8% | 104% | 18.8% |  | 32% | 4.74% (active) | 52.1% | 90.1% | 101% | 95.7% | 94% | 53.2% | 95.3% | 92.7% | 
CCCCCCCCCCCCCCCCCCOc1ccccc1CC(=O)OCC[N+]1(C)CCCC1 | 65.6% | 53.8% | 12.7% | 45.2% | 78.9% | 30.9% | 60.7% | 19.8% | 18.1% | 17.8% | 21.6% | 11.9% | 37.3% | 27.9% | 94.1% | -58% (active) | 22.3% | 30.3% | 82.3% | 
C#Cc1ccc(NC(=O)c2ccc(/C=C/C(=O)c3nccn3C)cc2)cc1 | -30.4% (active) | -75.4% (active) | -37.5% (active) | -2.59% (active) | -72.1% (active) | -81.6% (active) | -70.3% (active) | -9.16% (active) | -10% (active) | -18.8% (active) | -25.9% (active) | 5.61% (active) | -61.6% (active) | 9.83% (active) | 18.7% | -37.3% (active) | -86% (active) | 33.1% | -7.85% (active) | 
CC(C)c1ccc(COCc2cc(CN3CCCC3)c(O)c3ncccc23)cc1 | -23.9% (active) | 33.4% | 13.4% | 4.79% (active) | 6.16% (active) | 3.91% (active) | 0.55% (active) | 1.53% (active) | -5.7% (active) | -6.27% (active) | -21.4% (active) | -10.8% (active) | 32.8% | -6.36% (active) | -16.4% (active) | 9.42% (active) | -34.2% (active) | 41.6% | -51.2% (active) | 
Cc1ccc(-c2cc(-c3ccc(Cl)cc3)nc(NC(=O)c3cccnc3)n2)cc1 | 109% | 102% | 103% | 115% | 103% | 94.2% | 111% | 106% |  | 89.1% | 86.3% | 103% | 102% | 100% | 109% | 102% | 115% | 103% | 104% | 
Fc1ccc(Nc2nc3nonc3nc2Nc2ccc(I)cc2)cc1 | -39.7% (active) | 3.92% (active) | -5.7% (active) | -2.84% (active) | 4.53% (active) | 11.3% | -36.1% (active) | 1.66% (active) | -35.7% (active) | -4.09% (active) | -11.6% (active) | 4.01% (active) |  | 17.8% | -24.5% (active) | 23.2% |  | 8.99% (active) | 4.92% (active) | 
Brc1ccc(-n2cc(-c3nn[nH]n3)c(-c3cccs3)n2)cc1 | 101% | 90.5% | 88.9% | 104% | 89.4% | 91.1% | 81.5% | 103% | 101% | 110% | 99.3% | 98.8% | 100% | 100% | 93.5% | 93.2% | 105% | 96.3% | 107% | 
COc1ccc2c(c1)c(-c1noc(C(=O)c3cn(C)c4ccc(Br)cc34)n1)cn2C | 93.9% | 114% | 100% | 103% | 103% | 94.2% | 121% | 99.8% | 82.7% | 80.5% | 95.4% | 96.1% | 107% | 108% | 99.5% | 89.2% | 111% | 94.6% | 102% | 
